DUX4 txn inh: inhibitors of DUX4-driven ZSCAN4 reporter expression, primary screen, 293T cells, Gaussia and Italica luciferase. 293T-iDUX4 ZSCAN4-Gaussia luciferase reporter, 24 h; active compounds read low. activity change, negative = inhibition, % (concentration not given with the values). 0.8% of 37,000 active;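 active means mean inhibition of at least 10% in the main channel, exceeding the control channel by a set limit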;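 further: 0% = median of neutral control wells and -100% = median of positive control wells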
* marks the source's active call; other numbers are inactive results. This excerpt belongs to a sample that is enriched for hits.

SMILES | DUX4 txn inh
COC(=O)[C@H]1[C@H](CO)[C@H]2Cn3c(ccc(-c4cccnc4)c3=O)[C@@H]1N2S(=O)(=O)c1ccccc1C | -1.8
O=C(Cc1ccccc1)N1CCCCN2[C@@H](CO)[C@@H](c3ccc(C#CC4(O)CCCC4)cc3)[C@@H]2C1 | -3.2
O=C(Cc1ccccn1)N1CCCCN2[C@H](CO)[C@@H](c3ccc(-c4ccccc4)cc3)[C@H]2C1 | 18.0
O=C(Cc1ccncc1)N1CCCCN2[C@H](CO)[C@@H](c3ccc(C#Cc4ccccc4F)cc3)[C@H]2C1 | -27.9*
COC(=O)[C@@H]1[C@@H](CO)[C@@H]2Cn3c(ccc(-c4cccnc4)c3=O)[C@H]1N2S(=O)(=O)c1ccccc1C | 2.3
O=C(Cc1ccncc1)N1CCCCN2[C@H](CO)[C@H](c3ccc(-c4ccncc4)cc3)[C@@H]2C1 | 12.4
O=C(Cc1ccncc1)N1CCCCN2[C@@H](CO)[C@@H](c3ccc(-c4ccncc4)cc3)[C@@H]2C1 | 13.8
O=C1CNC[C@H]2[C@H](c3ccc(Br)cc3)[C@H](CO)N12 | 9.9
COC(=O)[C@@H]1[C@@H](CO)[C@@H]2Cn3c(ccc(-c4cncnc4)c3=O)[C@H]1N2S(=O)(=O)c1ccccc1C | -16.5*
Cc1cccc(S(=O)(=O)N2[C@@H]3c4ccc(-c5ccccc5)c(=O)n4C[C@H]2[C@H](CO)[C@H]3C(=O)O)c1 | -4.2

Screens: PubChem BioAssay, Broad Institute
